# PubChem BioAssay (NCI)
# This is part of a sample that, as a whole, favours compounds with a hit. Of some 83,000 tested, about 20% had one in any assay.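 For each line, cells grew in 96-well plates with the test compound present at a single concentration for 48 hours.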 A number with no mark means an inactive call. Activity calls are given as the source filed them.
# Test system: MDA-MB-468 breast
# Assay: NCI-60 one-dose screen, 48 h (100 = growth as untreated, 0 = no growth, -100 = all killed)
# Details: 10 µM unless noted
# Method: Growth inhibition of the MDA-MB-468 human Breast tumor cell line is measured as a screen for anti-cancer activity. Cells are grown in 96 well plates and exposed to the test compound for 48 hours. Compounds are tested at a single concentration, which is 10^-5 M for most compounds. The reported endpoint is percent growth (GI% or GIPRCNT), where numbers from 0 - 100% represent growth inhibition, and numbers from -100% - 0 represent cell death. For example, a value of 40 represents 60% growth inhibition. A value of 0 means no net growth occurred over the course of the experiment. A value of -40 indicates 40% of cells at the beginning of the experiment died by the end of the experiment. A value of -100 means all cells are dead at the end of the experiment.
# NCI-60 Human Tumor Cell Lines Screen was performed using the standard one-dose NCI protocol, which is described in more detail at https://dtp.cancer.gov/discovery_development/nci-60/default.htm.
# Compounds with GIPRCNT values below 10 were considered active. Activity score was based on GIPRCNT using the following formula: […]
# Score is 0 for GIPRCNT values of 100 or above, 50 for GIPRCNT values of 0, and 100 for GIPRCNT values of -100.
row,SMILES,growth
1,COc1ccc(C(=O)/C=C/c2ccc(Cl)c(Cl)c2)cc1S(N)(=O)=O,-19.4% (active)
2,CCCSc1nc(Nc2ccc(S(N)(=O)=O)cc2)c(C#N)c(-c2cc(OC)c(OC)c(OC)c2)n1,30.5%
3,CCCCOc1ccc(NC(=O)c2sc3nc(C)ccc3c2N)cc1,-48.4% (active)
4,Cc1ccc(C(=O)CSc2nc3ccc(C)cc3c(=O)n2-c2ccc(F)cc2)cc1,67.2%
5,COc1cc(/C=C/C(=O)c2ccc(C)cc2)ccc1Oc1nc(Nc2ccc(F)cc2)nc(N(C)C)n1,40.1%
6,CC1=C(C(=O)OCc2ccccc2)C(c2c(O)cc(O)cc2O)n2c(nc3ccccc32)N1 (stereo not given),-27.4% (active)
7,C=C1CC[C@@H]2[C@]3(C)COC(c4cn[nH]c4-c4ccc(Br)cc4)O[C@@H]3CC[C@@]2(C)[C@@H]1C/C=C1/C(=O)OCC1O (stereo not given in full),-85.9% (active)
8,O=C1c2c(c3c4cc(F)ccc4oc3c3[nH]c4ccc(Br)cc4c23)C(=O)N1O,46.4%
9,C=C1CCC2C3(C)COC(c4ccc(F)cc4)OC3CCC2(C)C1CC(O)C1=CCOC1=O (stereo not given),18.8%
10,CCCCCCn1c(O)c(N=Nc2nc(-c3cc4ccccc4oc3=O)cs2)c2ccccc21,45.3%
11,C#CCOc1cc(N(CC)CC)ccc1C(C(=O)NC(C)(C)C)N(C(=O)C1CCc2cc(F)ccc2O1)c1ccc(F)c(Cl)c1 (stereo not given),37.6%
12,CN(C)CCOc1ccc(C(=O)C2[C@H](c3ccc(Cl)cc3)[C@@H](c3ccccc3)NC23C(=O)Nc2ccc(Br)cc23)cc1 (stereo not given in full),-84.7% (active)
13,CCOC(=O)C(N=Nc1ccc(S(=O)(=O)N=C(N)N)cc1)C(C)=O (stereo not given),92.9%
14,Clc1cccc(-c2ccc(OCCCN3CCN(c4ccncc4)CC3)cc2)c1,-62.3% (active)
15,CC(=O)Nc1cccc(Nc2nc(NCc3ccccc3)c3ccccc3n2)c1,-93.7% (active)
16,CNC(=O)c1cc(Oc2ccc3nc(NC(=O)Nc4cccc(OC(F)(F)F)c4)sc3c2)ccn1,1.5% (active)
17,CCC(C)(C)c1ccc(OCCCCCCN2CCN(c3ccncc3)CC2)cc1,-81.5% (active)
18,C#CCOc1ccc(/C=N/Nc2nc(-c3ccc(F)cc3)cs2)cc1OC,51.3%
19,Cc1ccc(-c2nnc3ccc(N/N=C/c4ccccc4)nn23)cc1,91.4%
20,CCCn1cc(-c2nc(Nc3ccc(C(=O)NCCCCNc4cccc5c4C(=O)N(C4CCC(=O)NC4=O)C5=O)cc3)nc3[nH]ccc23)cn1 (stereo not given),-36.3% (active)

row,SMILES,growth
1,CCCCNC(=S)Nc1ccc(OCc2nc3ccccc3[nH]2)cc1,69.6%
2,CC(=O)c1cc(C(=O)c2ccccc2)n2c1ccc1ccccc12,93.9%
3,O=[N+]([O-])c1ccc(/C=C/c2nc3ccccc3n3c(=S)[nH]nc23)cc1,66.5%
4,CC(=O)OC[C@@]1(C)C2CC[C@]3(C)C(CC=C4C5CC(C)(C)CC[C@]5(C(=O)Nc5ccc(F)cc5)CC[C@]43C)[C@@]2(C)C[C@@H](OC(C)=O)[C@@H]1OC(C)=O (stereo not given in full),5.58% (active)
5,O=C(COc1ccc(NC(=O)Nc2ccccc2)cc1)N=Nc1c(O)[nH]c2ccc([N+](=O)[O-])cc12,-69.7% (active)
6,COc1ccc(C(=O)/C=C/c2ccccc2Cl)cc1S(N)(=O)=O,109%
7,Cc1ccccc1[C@H]1C(C(=O)c2ccc(Cl)cc2)C2(N[C@@H]1c1ccccc1)C(=O)Nc1ccc(Cl)cc12 (stereo not given in full),-19.1% (active)
8,CC1=C(C(=O)OCc2ccccc2)C(c2ccc(-n3cncn3)cc2)n2c(nc3ccccc32)N1 (stereo not given),-18.8% (active)
9,CSc1ccccc1NC(=O)c1ccc2nnn(/C(C#N)=C/c3ccccn3)c2c1,-92% (active)
10,CCOc1ccc(-c2c(C#N)c(-c3ccc(Cl)cc3)nc3n[nH]c(-c4ccc(Cl)cc4)c23)cc1OC,50.5%
11,O=C(COc1ccc(NC(=O)Nc2ccc(Cl)c(Cl)c2)cc1)N=Nc1c(O)[nH]c2ccccc12,-47.7% (active)
12,C=CC(=O)Nc1ccc(C)c(Oc2ccc(Cl)cc2)c1,10.2%
13,COc1cc(OC)cc(C(=O)Nc2cccc(-c3cn(-c4ccc(S(N)(=O)=O)cc4)nn3)c2)c1,95.4%
14,Nc1cc2ccccc2c(=O)n1NC(=O)c1ccc(I)cc1,98.9%
15,CCCSc1nc(NCCc2c[nH]c3ccccc23)c(C#N)c(-c2ccc(OC)cc2)n1,26.4%
16,CCCCCCCCc1ccc(S(=O)(=O)Nc2ccc(CC)cc2C(=O)O)cc1,82.2%
17,CCCS(=O)(=O)N1CCCC(C(=O)Nc2nc3ccc(NC(=O)c4ccc(F)c(OC)c4F)cc3s2)C1 (stereo not given),18.5%
18,COc1cc(C2CC(c3cc(OC)c(OC)c(OC)c3)=Nc3c(N)nc(N)nc3N2)ccc1Oc1nc(NCCO)nc(N2CCOCC2)n1 (stereo not given),81.2%
19,CC1(C)CC[C@]2(C(=O)O)CC[C@]3(C)C(=CCC4[C@@]5(C)C[C@@H](O)[C@@H]6OC(c7ccc(F)cc7)OC[C@@]6(C)C5CC[C@]43C)C2C1 (stereo not given in full),13.7%
20,CC1CN(c2oc(-c3ccc([N+](=O)[O-])cc3)nc2C#N)CC(C)O1 (stereo not given),125%
